Results published in PubChem BioAssay.
Calls of active or inactive are those of the source.

How the values were obtained:
[1] = test system: Human papillomavirus type 1a protein E7 (residues 44-93); experiment: HPV1a E7 fragment binders on microarrays, primary screen, biochemical, small-molecule microarray, residues 44-93, 635 nm fluorescence (AID 1108); settings: small-molecule microarray binding, fluorescence 635 nm; higher = more signal;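 also: E7 fragment applied at 1 µg/mL in TBST for 1 h at 4 C; score combines spot fluorescence with its signal to noise ratio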
[2] = modulators of HCV replicon luciferase signal, primary screen, HCV replication inhibitor project, Huh7 cells, luciferase reporter (AID 1109); settings: 48 h, higher = more signal;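 also: huh7 hepatoma cells harbouring a luciferase neomycin HCV replicon reporter; luciferase luminescence as measure of HCV replicon replication; test concentration not given here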
[3] = target: Left-right determination factor 2 (Homo sapiens) (UniProt O00292); experiment: LEFTY2 binders on small-molecule microarrays, primary screen, biochemical, small-molecule microarray, 635 nm fluorescence scan (AID 1110); settings: LEFTY2 binding, higher = more signal
Chain of Left-right determination factor 2 (Homo sapiens) (O00292 whole entry, looked up): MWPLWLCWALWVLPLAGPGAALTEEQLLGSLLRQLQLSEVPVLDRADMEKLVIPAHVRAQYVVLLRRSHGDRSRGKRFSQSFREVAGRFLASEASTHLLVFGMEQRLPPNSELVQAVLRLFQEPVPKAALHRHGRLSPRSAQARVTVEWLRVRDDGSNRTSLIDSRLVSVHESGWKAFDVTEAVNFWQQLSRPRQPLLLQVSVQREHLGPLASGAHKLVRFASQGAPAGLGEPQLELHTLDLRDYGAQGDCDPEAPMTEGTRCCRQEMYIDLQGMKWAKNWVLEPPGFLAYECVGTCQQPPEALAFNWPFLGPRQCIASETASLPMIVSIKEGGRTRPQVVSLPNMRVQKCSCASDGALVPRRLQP

[4] = target: Calmodulin-1 (Homo sapiens) (UniProt P0DP23); experiment: CALM1 binders on microarrays, EGTA buffer, profiling panel, biochemical, small-molecule microarray, Cy5-labelled CALM1 (AID 1111); settings: Cy5-CALM1 binding fluorescence, higher = more signal;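 also: labelled calmodulin applied in Tris saline Tween buffer holding calcium plus EGTA and DTT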
[5] = target: Calmodulin-1 (Homo sapiens) (UniProt P0DP23); experiment: calcium-bound CALM1 binders on microarrays, profiling panel, artefact control for SMM control-protein annotation, biochemical, small-molecule microarray, Cy5-labelled CALM1, plus calcium (AID 1112); settings: Cy5-CALM1 binding fluorescence, higher = more signal;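 also: score merges spot fluorescence with signal to noise from triplicate slides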
[6] = small-molecule microarray binders of probe aWnt5a, primary screen, biochemical, biotinylated probe, 635/667 nm fluorescence (AID 1113); settings: higher = more signal;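 also: score merges 667 nm fluorescence intensity with signal-to-noise per printed feature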
[7] = small-molecule microarray binders of probe aShh, primary screen, biochemical, biotinylated probe, 635/667 nm fluorescence (AID 1114); settings: higher = more signal;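 also: probe is biotin-labelled aShh protein from a stem cell growth factor screen; measures binding of labelled protein to compounds printed on the slide; score merges feature fluorescence at 667 nm with signal-to-noise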
[8] = small-molecule microarray binders of probe aNog, primary screen, biochemical, biotinylated probe, 635/667 nm fluorescence (AID 1115); settings: higher = more signal;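 also: probe is biotinylated aNog protein used at 0.15 µg/mL for 1 h at 4 C; z-score combines 667 nm fluorescence of each spot with its signal to noise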
[9] = target: Torsin-1A-interacting protein 1 (Homo sapiens) (UniProt Q5JTV8); experiment: LAP1 binders from COS7 cell lysate, primary screen, small-molecule microarray, 635/667 nm fluorescence (AID 1116); settings: COS7-hLAP1 lysate binding, 635 nm fluorescence, higher = more signal
Chain of Torsin-1A-interacting protein 1 (Homo sapiens) (Q5JTV8 whole entry, looked up): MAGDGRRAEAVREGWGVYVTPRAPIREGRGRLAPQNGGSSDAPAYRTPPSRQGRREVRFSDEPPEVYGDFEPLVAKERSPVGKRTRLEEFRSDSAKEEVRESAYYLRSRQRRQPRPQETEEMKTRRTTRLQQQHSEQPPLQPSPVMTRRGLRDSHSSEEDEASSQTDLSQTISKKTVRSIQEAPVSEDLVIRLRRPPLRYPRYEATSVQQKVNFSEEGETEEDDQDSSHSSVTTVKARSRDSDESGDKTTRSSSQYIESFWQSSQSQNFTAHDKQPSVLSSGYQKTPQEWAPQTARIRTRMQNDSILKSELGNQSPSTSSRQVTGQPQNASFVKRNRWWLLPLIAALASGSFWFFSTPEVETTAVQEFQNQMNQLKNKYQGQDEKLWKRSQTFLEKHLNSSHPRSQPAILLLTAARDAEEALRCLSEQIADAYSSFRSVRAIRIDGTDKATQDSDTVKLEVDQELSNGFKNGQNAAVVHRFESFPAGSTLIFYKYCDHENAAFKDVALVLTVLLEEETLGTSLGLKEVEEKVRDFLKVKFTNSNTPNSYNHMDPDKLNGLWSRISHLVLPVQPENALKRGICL

[10] = target: Alpha-bungarotoxin (Bungarus multicinctus) (UniProt P60615); experiment: alpha-bungarotoxin binders on microarray, profiling panel, artefact control for SMM control protein annotation, biochemical, small-molecule microarray, Alexa647 label, 635/667 nm fluorescence (AID 1117); settings: alpha-BTX-A647 binding fluorescence, higher = more signal
Chain of Alpha-bungarotoxin (Bungarus multicinctus) (P60615 whole entry, looked up): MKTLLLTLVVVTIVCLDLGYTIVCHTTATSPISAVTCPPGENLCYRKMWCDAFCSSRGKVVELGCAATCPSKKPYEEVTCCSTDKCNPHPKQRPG

Albumin (Bos taurus) = Albumin (Bos taurus) (UniProt P02769); experiment: bovine serum albumin binders on microarray, profiling panel, artefact control for SMM control protein annotation, biochemical, small-molecule microarray, Alexa647 label, 635/667 nm fluorescence (AID 1118); settings: BSA-A647 binding, fluorescence 635 nm, higher = more signal;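 also: score merges 667 nm emission intensity and signal-to-noise per printed compound spot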
Chain of Albumin (Bos taurus) (P02769 whole entry, looked up): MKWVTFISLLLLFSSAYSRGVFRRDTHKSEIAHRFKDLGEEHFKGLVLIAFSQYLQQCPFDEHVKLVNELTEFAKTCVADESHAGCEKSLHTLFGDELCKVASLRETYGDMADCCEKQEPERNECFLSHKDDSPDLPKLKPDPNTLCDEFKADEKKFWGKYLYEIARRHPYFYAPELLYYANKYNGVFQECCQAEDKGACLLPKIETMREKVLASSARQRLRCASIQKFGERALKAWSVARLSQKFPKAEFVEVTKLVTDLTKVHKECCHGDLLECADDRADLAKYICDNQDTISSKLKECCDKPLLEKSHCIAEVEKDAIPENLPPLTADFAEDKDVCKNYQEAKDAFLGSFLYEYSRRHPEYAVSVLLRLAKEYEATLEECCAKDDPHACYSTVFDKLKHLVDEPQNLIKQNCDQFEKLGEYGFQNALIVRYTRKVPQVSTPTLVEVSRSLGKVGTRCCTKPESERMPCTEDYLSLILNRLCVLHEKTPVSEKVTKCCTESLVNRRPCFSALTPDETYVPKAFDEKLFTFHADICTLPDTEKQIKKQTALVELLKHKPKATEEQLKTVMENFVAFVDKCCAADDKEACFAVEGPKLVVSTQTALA

[11] = small-molecule microarray binders of probe aXIP, primary screen, biochemical, NeuroSMM set, 635/667 nm fluorescence (AID 1119); settings: higher = more signal, called active from +8 up or from −8 down;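 also: probe is the protein aXip251-270 applied at 1 µg/mL to compound-printed slides; binding of probe to printed compounds measured as 667 nm fluorescence plus signal to noise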
[12] = small-molecule binders of probe aNOTCH3, primary screen, biochemical, small-molecule microarray, 635/667 nm fluorescence (AID 1120); settings: higher = more signal;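 also: probe is a biotin-tagged antibody raised against NOTCH3 rather than NOTCH3 protein; score merges spot fluorescence near 667 nm with spot signal to noise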
[13] = small-molecule binders of probe aNOTCH2, primary screen, biochemical, small-molecule microarray, 635/667 nm fluorescence (AID 1121); settings: higher = more signal;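 also: score merges feature fluorescence read at 667 nm with its signal to noise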
[14] = target: Carbonic anhydrase 2 (Homo sapiens) (UniProt P00918); experiment: CAII small-molecule binders, profiling panel, biochemical, small-molecule microarray, Alexa647-labelled CAII (AID 1122); settings: CAII-A647 binding fluorescence, higher = more signal
[15] = COS7 lysate on small-molecule microarray, probe aHis, 635 nm (AID 1123); settings: COS7 cell lysate, fluorescence, higher = more signal;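 also: z-score combines 667nm fluorescence intensity with signal-to-noise per printed compound spot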
[16] = compound binding in COS7 lysate, probe aLAP1, primary screen, cell lysate, small-molecule microarray (AID 1124); settings: probe aLAP1, fluorescence, higher = more signal;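 also: lysate comes from COS7 cells expressing LAP1 and is applied at 0.3 µg/mL; score merges spot fluorescence near 667 nm with signal-to-noise over triplicate slides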
Sam68 (KHDRBS1) = experiment: Sam68 small-molecule binders, primary screen, biochemical, small-molecule microarray, 635 nm fluorescence (AID 1125); settings: small-molecule microarray binding, higher = more signal;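 also: score merges 667 nm channel intensity with signal to noise over triplicate slides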
[17] = test system: Chordin-like protein 2 (CHRDL2); experiment: CHRDL2 small-molecule binders, primary screen, biochemical, small-molecule microarray, 635 nm fluorescence (AID 1126); settings: small-molecule microarray binding, fluorescence 635 nm; higher = more signal;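 also: printed compound slides probed with Chrdl2 protein at 4 µg/mL for 1 h at 4 C; score merges 667 nm emission intensity with signal to noise over three replicate slides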
[18] = target: Concanavalin-A (Canavalia ensiformis) (UniProt P02866); experiment: ConA small-molecule binders, primary screen, artefact control for SMM control protein annotation, biochemical, small-molecule microarray, Alexa647 label, 635 nm (AID 1127); settings: ConA-A647 binding fluorescence, higher = more signal;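 also: z combines 667 nm emission intensity with signal-to-noise across three replicate slides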
Chain of Concanavalin-A (Canavalia ensiformis) (P02866 whole entry, looked up): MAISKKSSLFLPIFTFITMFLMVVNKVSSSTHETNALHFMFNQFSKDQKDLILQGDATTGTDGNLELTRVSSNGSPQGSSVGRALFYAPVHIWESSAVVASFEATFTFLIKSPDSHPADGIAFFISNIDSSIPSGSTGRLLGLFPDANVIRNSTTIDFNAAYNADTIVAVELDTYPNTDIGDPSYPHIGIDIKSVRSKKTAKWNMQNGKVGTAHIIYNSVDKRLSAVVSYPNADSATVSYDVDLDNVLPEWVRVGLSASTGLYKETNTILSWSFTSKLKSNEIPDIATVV

Row | Compound | composite z-score [1] | z-score [2] | composite z-score [3] | composite z-score [4] | composite z-score [5] | composite z-score [6] | composite z-score [7] | composite z-score [8] | composite z-score [9] | composite z-score [10] | composite z-score (Albumin (Bos taurus)) | composite Z-score [11] | composite z-score [12] | composite z-score [13] | composite z-score [14] | composite z-score [15] | composite z-score [16] | composite z-score (Sam68 (KHDRBS1)) | composite z-score [17] | composite z-score [18]
1 | NC(=O)NCC#Cc1ccc2c(c1)[C@]1(C(=O)N2)[C@H](c2ccccc2OCCO)N2[C@H](c3ccccc3)[C@H](c3ccccc3)OC(=O)[C@H]2[C@@H]1C(=O)N1CCCCCCC1 | 1.43 | -0.968 | 1.34 | 2.9 | 1.55 | 1.18 | 0.728 | 3.1 | 4.58 | 3.37 | 0.0389 | 4.09 (inactive) | 1.72 | 0.813 | 0.951 | 3.72 | 1.86 | 1.29 | 1.05 | 1.11
2 | O=C(NCC(O)CO)[C@]1(CCS(=O)(=O)c2ccccc2)N=C(c2ccc(OCCCO)cc2)O[C@@H]1c1ccccc1 (stereo not given in full) | 0.556 | -0.326 | -0.805 | 1.99 | 1.48 | -0.0846 | 0.0756 | 1.12 | 2.69 | 2.41 | 1.11 | -0.262 (inactive) | -0.095 | -0.0392 | 0.761 | 3.41 | 0.944 | 1.23 | -1.41 | 0.87
3 | O=C(NCC(O)CO)[C@@]1(Cc2ccccc2)COC(c2ccc(OCCCO)cc2)=N1 (stereo not given in full) | 0.422 | -0.992 | -0.483 | 0.77 | 1.11 | -0.0704 | -0.283 | -0.134 | 0.561 | -0.363 | 0.536 | -0.936 (inactive) | -0.0984 | -0.189 | 0.738 | 0.737 | -0.192 | -0.274 | -0.445 | -1.4
4 | CN(C)CCCCCCNC(=O)[C@@H]1C[C@@H]2C(=O)N[C@@H](Cc3ccccc3)C(=O)N2[C@@H]1c1cccc(OCCO)c1 | 1.39 | 1.73 | 0.637 | -0.345 | -0.287 | -0.0472 | 0.0756 | 0.109 | 1.93 | 2.64 | -0.0152 | 0.816 (inactive) | 0.0715 | -0.0793 | 0.784 | 2.51 | 0.142 | 1.31 | 0.711 | 1.11
5 | C[C@H]1C2[C@H](Cc3ccccc3)NC(=O)[C@]23C(=O)N[C@H](Cc2ccccc2)C(=O)N[C@H](Cc2ccccc2)C(=O)NC/C=C/CCC/C=C/C3[C@@H]2O[C@]12C (stereo not given in full) | 1.39 | 0.554 | -0.0974 | -0.343 | -1.28 | -0.124 | -0.123 | -0.0662 | -0.564 | 0.617 | 0.63 | 0.312 (inactive) | -0.246 | -0.115 | 0.312 | 1.25 | 0.338 | 0.179 | 0.8 | 0.472
